Numbering of substitutions follows the chain as printed; changes in the protein carry UniProt numbers. Over roughly 16,000 sequences, “ka relative to ugcaugu” has its median near 0.0091; the highest 2% begin near 0.032. The sample holds the highest values, similar sequences and a random draw of the others, so the mix is not that of the screen.
T1: RBFOX1 RRM (Homo sapiens, UniProt Q9NWB1 109-208)
T1 sequence: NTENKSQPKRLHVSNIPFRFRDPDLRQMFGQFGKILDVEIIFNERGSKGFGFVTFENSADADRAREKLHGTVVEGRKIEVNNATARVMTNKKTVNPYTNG

B1: UCAUGUU (DNA:RNA)
RNA: GGGAGACCGGAAUUCAGAUUGUCCUCAUGUUUUAAAUCCCGUCGUAGCCACCA
DNA 1: CAATCTGAATTCCGGTCTCCC
DNA 2: TGGTGGCTACGACGGGATT
B2: GCUGUUA (DNA:RNA)
RNA: B1 RNA with U25G, A27U, U28G, G29U, U31A
DNA 1: CAATCTGAATTCCGGTCTCCC
DNA 2: TGGTGGCTACGACGGGATT
B3: GGCGCCG (DNA:RNA)
RNA: GGGAGACCGGAAUUCAGAUUGUCCGGCGCCGUUAAAUCCCGUCGUAGCCACCA
DNA 1: CAATCTGAATTCCGGTCTCCC
DNA 2: TGGTGGCTACGACGGGATT
B4: GUCGGAU (DNA:RNA)
RNA: B3 RNA with G26U, C29G, C30A, G31U
DNA 1: CAATCTGAATTCCGGTCTCCC
DNA 2: TGGTGGCTACGACGGGATT
B5: GUCCGGA (DNA:RNA)
RNA: B3 RNA with G26U, G28C, C29G, C30G, G31A
DNA 1: CAATCTGAATTCCGGTCTCCC
DNA 2: TGGTGGCTACGACGGGATT
B6: GGGAUAG (DNA:RNA)
RNA: B3 RNA with C27G, G28A, C29U, C30A
DNA 1: CAATCTGAATTCCGGTCTCCC
DNA 2: TGGTGGCTACGACGGGATT
B7: GUCGGGA (DNA:RNA)
RNA: B3 RNA with G26U, C29G, C30G, G31A
DNA 1: CAATCTGAATTCCGGTCTCCC
DNA 2: TGGTGGCTACGACGGGATT
B8: GGAUAGU (DNA:RNA)
RNA: B1 RNA with U25G, C26G, G29A, U30G
DNA 1: CAATCTGAATTCCGGTCTCCC
DNA 2: TGGTGGCTACGACGGGATT
B9: GGGAUUG (DNA:RNA)
RNA: B3 RNA with C27G, G28A, C29U, C30U
DNA 1: CAATCTGAATTCCGGTCTCCC
DNA 2: TGGTGGCTACGACGGGATT
B10: CGGAUUG (DNA:RNA)
RNA: B3 RNA with G25C, C27G, G28A, C29U, C30U
DNA 1: CAATCTGAATTCCGGTCTCCC
DNA 2: TGGTGGCTACGACGGGATT
B11: GAAUUUG (DNA:RNA)
RNA: B1 RNA with U25G, C26A, G29U, U31G
DNA 1: CAATCTGAATTCCGGTCTCCC
DNA 2: TGGTGGCTACGACGGGATT
B12: CACCGGA (DNA:RNA)
RNA: B3 RNA with G25C, G26A, G28C, C29G, C30G, G31A
DNA 1: CAATCTGAATTCCGGTCTCCC
DNA 2: TGGTGGCTACGACGGGATT
B13: GGGGGGA (DNA:RNA)
RNA: B3 RNA with C27G, C29G, C30G, G31A
DNA 1: CAATCTGAATTCCGGTCTCCC
DNA 2: TGGTGGCTACGACGGGATT
B14: GGAUUUG (DNA:RNA)
RNA: B3 RNA with C27A, G28U, C29U, C30U
DNA 1: CAATCTGAATTCCGGTCTCCC
DNA 2: TGGTGGCTACGACGGGATT
B15: CGGAUAG (DNA:RNA)
RNA: B3 RNA with G25C, C27G, G28A, C29U, C30A
DNA 1: CAATCTGAATTCCGGTCTCCC
DNA 2: TGGTGGCTACGACGGGATT
B16: GGGUACA (DNA:RNA)
RNA: B3 RNA with C27G, G28U, C29A, G31A
DNA 1: CAATCTGAATTCCGGTCTCCC
DNA 2: TGGTGGCTACGACGGGATT
B17: GUUCUUU (DNA:RNA)
RNA: B1 RNA with U25G, C26U, A27U, U28C, G29U
DNA 1: CAATCTGAATTCCGGTCTCCC
DNA 2: TGGTGGCTACGACGGGATT
B18: UCUUAUA (DNA:RNA)
RNA: B1 RNA with A27U, G29A, U31A
DNA 1: CAATCTGAATTCCGGTCTCCC
DNA 2: TGGTGGCTACGACGGGATT
B19: UAGUUAU (DNA:RNA)
RNA: B1 RNA with C26A, A27G, G29U, U30A
DNA 1: CAATCTGAATTCCGGTCTCCC
DNA 2: TGGTGGCTACGACGGGATT
B20: CCUCUCC (DNA:RNA)
RNA: B3 RNA with G25C, G26C, C27U, G28C, C29U, G31C
DNA 1: CAATCTGAATTCCGGTCTCCC
DNA 2: TGGTGGCTACGACGGGATT

The binders below were run against T1, RBFOX1 RRM (assay: EMSA; HiTS-Eq, 1 nM pool, 10 min; buffer printed only for the single-RNA assays: 10 mM Tris pH 7.5, 150 mM NaCl, 3.4 mM EDTA, 0.001% NP-40, 30 C). Settings: tags: His6 N-terminal (pET28a); label: 5' 32P.
Method in brief: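 Purified RbFox RRM, wild type or mutant, was incubated for 10 min in 50 µL with 1 nM of a 5′-radiolabelled RNA pool carrying 7 randomized nucleotides, whose flanks were annealed to DNA oligonucleotides, over a series of increasing protein concentrations. Unbound RNA was resolved on 8% native PAGE, cut out, reverse-transcribed, barcoded by PCR and sequenced on an Illumina HiSeq 2500. Relative association constants were derived from changes in read counts for each RNA species versus the control reaction and normalised to the cognate motif.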
B1 was tested, and the binding signal was 0.0106 KA relative to UGCAUGU.
In the case of B2, the binding signal is reported as 0.0113 KA relative to UGCAUGU.
For B3, the binding signal was 0.00841 KA relative to UGCAUGU.
With B4 the binding signal was 0.00831 KA relative to UGCAUGU.
B5 was tested, and the binding signal was 0.00347 KA relative to UGCAUGU.
In the case of B6, the binding signal is reported as 0.0337 KA relative to UGCAUGU.
With B7 the binding signal was 0.0117 KA relative to UGCAUGU.
With B8 the binding signal was 0.0169 KA relative to UGCAUGU.
B9 was tested, and the binding signal was 0.0593 KA relative to UGCAUGU.
In the case of B10, the binding signal is reported as 0.0329 KA relative to UGCAUGU.
In the case of B11, the binding signal is reported as 0.0172 KA relative to UGCAUGU.
With B12 the binding signal was 0.00389 KA relative to UGCAUGU.
In the case of B13, the binding signal is reported as 0.0226 KA relative to UGCAUGU.
In the case of B14, the binding signal is reported as 0.034 KA relative to UGCAUGU.
With B15 the binding signal was 0.0228 KA relative to UGCAUGU.
In the case of B16, the binding signal is reported as 0.0112 KA relative to UGCAUGU.
For B17, the binding signal was 0.0158 KA relative to UGCAUGU.
B18 was tested, and the binding signal was 0.00158 KA relative to UGCAUGU.
In the case of B19, the binding signal is reported as 0.00794 KA relative to UGCAUGU.
B20 was tested, and the binding signal was 0.00489 KA relative to UGCAUGU.
